Measured values published in PubChem BioAssay AID1402 (National Center for Advancing Translational Sciences (NCATS), 2008).
Results filed as inconclusive are left out. Active and inactive are the calls of the source. The call rests on the fitted dose curve; in most records, active means well fitted curve in the direction sought with a large enough effect in the signal ratio; inconclusive means small, poorly fitted or top-dose-only effect, or effect the other way, or a change in a side signal; inactive means no such curve, though single readings can be large or run the other way; the % refers to the signal ratio.

Each molecule was assayed against Lutropin-choriogonadotropic hormone receptor (Homo sapiens) (UniProt P22888) (assay: Counterscreen for Agonists of Thyroid Stimulating Hormone Receptor: HTRF Activity in a Luteinizing Hormone Receptor Cell Line). Conditions: HEK293-LHR cells, cAMP HTRF ratio, 30 min; series mostly up to 91.7 µM.
Lutropin-choriogonadotropic hormone receptor (Homo sapiens), sequence (P22888 whole entry, looked up): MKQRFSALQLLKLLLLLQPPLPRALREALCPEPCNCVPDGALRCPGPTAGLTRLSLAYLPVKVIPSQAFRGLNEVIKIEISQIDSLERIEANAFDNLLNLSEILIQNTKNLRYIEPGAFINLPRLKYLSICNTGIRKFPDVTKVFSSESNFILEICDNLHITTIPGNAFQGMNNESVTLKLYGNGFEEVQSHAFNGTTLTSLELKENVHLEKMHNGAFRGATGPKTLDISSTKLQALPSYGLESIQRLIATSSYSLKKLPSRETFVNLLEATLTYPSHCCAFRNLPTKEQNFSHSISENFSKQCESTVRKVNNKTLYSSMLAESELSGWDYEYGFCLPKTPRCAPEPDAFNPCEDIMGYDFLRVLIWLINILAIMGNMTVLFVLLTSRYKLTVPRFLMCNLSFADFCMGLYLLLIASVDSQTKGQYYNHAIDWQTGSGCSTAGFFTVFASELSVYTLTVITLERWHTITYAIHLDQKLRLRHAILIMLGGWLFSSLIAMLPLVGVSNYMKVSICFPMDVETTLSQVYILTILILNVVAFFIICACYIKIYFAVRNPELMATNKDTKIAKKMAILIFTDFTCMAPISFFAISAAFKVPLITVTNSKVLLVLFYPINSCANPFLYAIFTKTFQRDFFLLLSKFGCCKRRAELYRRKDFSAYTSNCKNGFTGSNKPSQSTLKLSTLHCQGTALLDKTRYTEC
From the text: NIH Chemical Genomics Center [NCGC] NIH Molecular Libraries Screening Centers Network [MLSCN] MLSCN Grant: 1 X01 MH080680-01 PI Name: Dr. Marvin Gershengorn, NIH NCGC Assay Overview: Confirmation of Thyroid Stimulating Hormone Receptor Agonists TSH is an alpha/beta heterodimeric glycoprotein hormone secreted from the anterior pituitary gland which belongs to the glycoprotein hormone family. The actions of TSH are mediated by a seven-transmembrane receptor, which upon TSH binding couples preferentially to the G-alpha (s) protein (Gs), resulting in activation of adenylate cyclase and increase in cyclic adenosine 3', 5' monophosphate (cAMP). The TSH receptor (THSR) is mainly expressed in thyroid follicular cells and regulates their growth and function. Recombinant TSH is used to activate TSHR in patients with thyroid cancer receiving thyroid hormone suppression therapy and to screen for residual tumor after surgery, but it is expensive and must be administered intramuscularly. An orally active small molecule TSHR agonist would serve as an invaluable research tool for studying TSHR pharmacology and physiology, and would have multiple advantages in therapeutic settings. However, no selective small molecule agonist of the TSH receptor exists, and no small molecule screen for TSHR agonists has ever been reported. In order to confirm specificity of the compounds to the TSHR, a confirmatory assay was conducted on a similar family member, the Luteinizing Hormone (LH) receptor, transfected into a HEK 293 cell line, using an orthogonal detection technology to measure cAMP stimulation: antibody-based Homogeneous Time Resolved Fluorescence (HTRF).
NCGC Assay Protocol Summary: Homogeneous Time Resolved Fluorescence (HTRF) cAMP Assay. HEK 293 cells stably transfected with a vector containing the LH receptor and maintained under hygromycin selection were obtained from the laboratory of Dr. Marvin Gershengorn. Compounds were assayed using a HTRF cAMP detection kit (Cisbio) on the LH receptor transfected cell line. Briefly, 750 cells were plated in 2.5 ul/well of complete media (DMEM containing 10 % FCS, and 100 uM RO 20-1724) in 1536 well solid bottom white plates and 23 nl/well compound in DMSO solution or controls was added. Following 30 minute incubation at room temperature, 2.5 ul/well of labeled d2 cAMP and 2.5 ul/well of anti-cAMP antibody (both diluted 1:20 in lysis buffer) were added to each well using a flying reagent dispenser (Aurora Discovery, San Diego) . Plates were measured using the Envision plate reader (PerkinElmer, Boston, MA) with excitation at 330 nm and emissions of 615 nm and 660 nm. Keywords: Luteinizing hormone LH, Thyroid-stimulating hormone TSH, TSHR, TSHR agonist, quantitative high throughput screening, qHTS, HTS, probe identification, CNG, cAMP, cyclic nucleotide gated ion channel PubChem
With `COc1ccc(C2Nc3ccccc3C(=O)N2Cc2ccco2)cc1COc1ccc(NC(C)=O)cc1` (configuration not stated) the outcome was “inactive”. With `Cc1sc2ncn(/N=C/c3cn(-c4ccccc4)nc3-c3ccccc3)c(=O)c2c1C` the outcome was “inactive”. `O=C(COC(=O)C12CC3CC(CC(Br)(C3)C1)C2)NCc1ccco1` was tested, and the outcome was “inactive”. `O=C1C2C3CCCC3=C3CCCC3C2C(=O)N1c1cccc(Cl)c1` (configuration not stated) was tested, and the outcome was “inactive”. In the case of `COc1ccc(C2Nc3ccccc3C(=O)N2Cc2ccco2)cc1COc1ccc([N+](=O)[O-])cc1` (configuration not stated), the outcome is reported as “inactive”. With `O=C1C2C3CCCC3=C3CCCC3C2C(=O)N1c1ccccc1Cl` (configuration not stated) the outcome was “inactive”. With `CCn1c(=O)c(C(=O)CN2CCCc3ccccc32)c(N)n(Cc2ccccc2)c1=O` the outcome was “inactive”. `O=C1C2C3CCCC3=C3CCCC3C2C(=O)N1c1ccc(F)cc1` (configuration not stated) was tested, and the outcome was “inactive”. In the case of `NC(=O)c1nsc(C(=O)N(CC(=O)NCc2ccc3c(c2)OCO3)C2CCCCC2)c1N`, the outcome is reported as “inactive”. For `COc1ccc(C(=O)N(Cc2ccco2)Cc2cccs2)cc1`, the outcome was “inactive”. `COc1ccc(C(=O)N(Cc2ccco2)Cc2cccs2)c(O)c1` was tested, and the outcome was “inactive”. `Cc1nn(-c2ccccc2)c(N2CCCC2)c1/C=N/n1cnc2scc(-c3ccccc3)c2c1=O` was tested, and the outcome was “inactive”. `COc1ccc(C2Nc3ccccc3C(=O)N2Cc2ccco2)cc1COc1c(C)cccc1C` (configuration not stated) was tested, and the outcome was “inactive”. For `COc1cc(OC)c(C(=O)N(Cc2ccco2)Cc2cccs2)cc1OC`, the outcome was “inactive”. `O=c1c2c(-c3ccccc3)csc2ncn1/N=C/c1cn(-c2ccccc2)nc1-c1cccs1` was tested, and the outcome was “inactive”. In the case of `O=C(COC(=O)C12CC3CC(CC(C3)C1)C2)NCc1ccco1`, the outcome is reported as “inactive”. `O=C1C2C3CCCC3=C3CCCC3C2C(=O)N1c1ccc(Cl)cc1` (configuration not stated) was tested, and the outcome was “inactive”. For `NC(=O)c1nsc(C(=O)N(CC(=O)NC2CCCC2)Cc2ccc3c(c2)OCO3)c1N`, the outcome was “inactive”. `O=C(COC(=O)C12CC3CC(CC(O)(C3)C1)C2)NCc1ccco1` was tested, and the outcome was “inactive”. In the case of `O=C(COC(=O)C12CC3CC(CC(C3)C1)C2)NCC1CCCO1` (configuration not stated), the outcome is reported as “inactive”. `O=C(COC(=O)C12CC3CC(CC(Cl)(C3)C1)C2)NCc1ccco1` was tested, and the outcome was “inactive”. For `COc1cc(OC)cc(C(=O)N(Cc2ccco2)Cc2cccs2)c1`, the outcome was “inactive”. With `O=C1CC(c2ccco2)CC2=C1C(c1ccccc1)n1nc(C(F)(F)F)nc1N2` (configuration not stated) the outcome was “inactive”. `O=C1CC(c2ccccc2)CC2=C1C(c1ccco1)n1nc(C(F)(F)F)nc1N2` (configuration not stated) was tested, and the outcome was “inactive”. With `CC(NC(=O)COC(=O)c1ccco1)C12CC3CC(CC(C3)C1)C2` (configuration not stated) the outcome was “inactive”. In the case of `NC(=O)c1nsc(C(=O)N(CC(=O)NCc2ccc3c(c2)OCO3)C2CCCC2)c1N`, the outcome is reported as “inactive”. `COc1ccc(C2Nc3cccc(O)c3C(=O)N2Cc2ccccc2)cc1COc1ccc(NC(C)=O)cc1` (configuration not stated) was tested, and the outcome was “inactive”.
